# An excerpt weighted towards active compounds, which were near 2.6% of everything screened.
# KKLEB cytotox: reduces viability of KKLEB cystic fibrosis airway cells; activity change (cytotoxicity), % at 5 µM; hit rate 0.36% among 360,000; KKLEB CF airway cells viability, ATPlite luminescence, overnight; hits give low values; cells stimulated with P. aeruginosa culture filtrate; AID 602141;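 active = corrected activity change at or below -50% at 5 µM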
# EWS-Fli inh: inhibitors of EWS/Fli oncoprotein transcriptional activity; A673 NR0B1-luciferase reporter, viability-normalised; inhibition, % at 12.6 µM; hit rate 0.67% among 350,000; AID 651661;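 active = mean inhibition of at least 50% after viability correction, with every replicate also passing that limit; inconclusive = mean reaches 50% but only one of two replicates passes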;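 also: firefly luciferase signal divided by Alamar Blue viability fluorescence both relative to DMSO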
# TWEAK-Fn14 inh: blocks TWEAK-Fn14 interaction in a reporter cell assay; TWEAK-stimulated Fn14 reporter cells, luciferase luminescence, 8 h; inhibition, % at 10 µM; hit rate 2% among 360,000; in the data active = inhibition above about 50%
# LGR2 inh: blocks bursicon-induced cAMP signaling via Drosophila LGR2. AID 720647. HEK293 LGR2, CRE-luciferase, bursicon-stimulated, 4 h. hit rate 0.35% among 380,000. inhibition, % at 9.99 µM;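 active = drop in luminescence signal, shown as inhibition above about 50% in the replicate tests, limit read from the data, passing the limit was not always enough; inconclusive = probably only some replicates passing the limit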;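 also: agonist challenge used bursicon conditioned medium at about half maximal strength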
# CF NFkB inh: cystic fibrosis NF-kB activation inhibition; KKLEB NF-kB-GFP reporter, PAF-induced, GFP fluorescence overnight; inhibition, % at 5 µM; hit rate 0.86% among 360,000;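 active = at least 50% inhibition at 5 µM, scaled per plate between neutral and stimulator controls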;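 also: PAF is a Pseudomonas aeruginosa culture filtrate used as stimulus; plate controls were PAF-stimulated DMSO wells for no effect and unstimulated DMSO wells for full effect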
# TROY NFkB inh: TROY signaling inhibition; hit rate 0.98% among 360,000; inhibition, % at 10 µM; Q293 LMP1-TROYcd NF-kB luciferase reporter, 4 h; AID 1347056;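 active = compounds whose plate-normalised and pattern-corrected inhibition of the luciferase reporter signal at the single screening dose is 50% or more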
# CF NFkB inh conf: CF NF-kB inhibition confirmation, single concentration; shares compounds with CF NFkB inh; KKLEB CF airway cells, PAF-induced NF-kB-GFP fluorescence, overnight; inhibition, % at 5 µM; hit rate 64% among 1,300; in the data active = inhibition above about 40%;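 also: stimulus PAF is a Pseudomonas aeruginosa filtrate and not platelet activating factor; plate controls were DMSO wells with stimulus for no effect and unstimulated DMSO wells for full effect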
# Numbers without * were called inactive; ? = inconclusive; nt = no result given.
SMILES,KKLEB cytotox,EWS-Fli inh,TWEAK-Fn14 inh,LGR2 inh,CF NFkB inh,TROY NFkB inh,CF NFkB inh conf
CCOc1ccccc1C(=O)NCC(=O)N1CCN(Cc2ccc3c(c2)OCO3)CC1,-14,nt,-22,nt,74*,25,31
C#CCNC(=O)C1=C[C@@H](C(C)(C)C)[C@H](CCCO)[C@@H](OCC)O1,nt,-5,nt,nt,nt,nt,nt
COc1ccc(-c2cnc3c(NC=O)cc(-c4ccc(C(=O)N5CCOCC5)cc4)cn23)cc1OC,-35,2,-16,7,57*,14,63*
COc1ccc(NC(=O)N(C)C[C@@H]2OCCCC[C@H](C)Oc3ccc(NS(=O)(=O)c4ccccc4)cc3C(=O)N([C@@H](C)CO)C[C@@H]2C)cc1,nt,7,nt,9,nt,nt,nt
Cc1ccc(NC(=O)c2ccccc2OCC(=O)c2ccc(F)cc2)cc1,-45,nt,-8,-4,37,-29,nt
Cc1ccc(Cc2cnc(NC(=O)/C(C#N)=C/c3ccc(-c4ccccc4[N+](=O)[O-])o3)s2)cc1,-50,nt,14,3,52*,8,-2
CCOC(=O)/C=C/C(=O)Nc1ccccc1-c1ccccc1NC(=O)/C=C/C(=O)OCC,-4,18,58*,40,56*,-52,-34
Cc1nc2sc(C(N)=O)c(N)c2c2c1CCCC2,7,-16,23,1,70*,-9,98*
COc1ccc(NC(=O)Nc2ccc3c(c2)C(=O)N([C@@H](C)CO)C[C@H](C)[C@@H](CN(C)Cc2ccncc2)OCCCC[C@@H](C)O3)cc1,nt,3,nt,-10,nt,nt,nt
CC(C)C[C@H]1CNC(=S)N1CC1CCCN1C[C@H](Cc1ccc(O)cc1)N1C[C@H](Cc2ccccc2)N(CC2CCCCCC2)C1=S (stereo partly specified),2,6,2,-20,10,-11,nt
CCOc1ccc(Nc2ncnc3ccc([N+](=O)[O-])cc23)cc1,-14,-4,77*,41,75*,51*,87*
CCCOc1ccc(F)cc1-c1cc(C(=O)Nc2ccc(OC)nc2)[nH]n1,-2,nt,13,nt,-5,-26,nt
O=C(/C=C/c1ccccc1[N+](=O)[O-])N1CCOCC1,-44,2,19,0,70*,-15,-2
CO[C@H]1CN(C)C(=O)c2ccc(NC(C)=O)cc2OC[C@H](C)N(Cc2ccc(F)cc2)C[C@@H]1C,nt,1,nt,-8,nt,nt,nt
C[C@H]1CCCCO[C@@H](CN(C)C(=O)Nc2ccc(C(F)(F)F)cc2)[C@@H](C)CN([C@@H](C)CO)C(=O)c2cc(NC(=O)c3ccccc3)ccc2O1,nt,0,nt,3,nt,nt,nt
CC(=O)c1c(C)[nH]c(C(=O)COC(=O)c2ccc(C)s2)c1C,26,-6,-3,nt,64*,-25,7
CO[C@H]1CN(C)C(=O)c2cc(NS(=O)(=O)c3cccc(F)c3)ccc2OC[C@@H](C)N(Cc2cc(F)ccc2F)C[C@H]1C,nt,20,nt,23,nt,nt,nt
COc1ccc(S(=O)(=O)N(C)C[C@H]2Oc3c(cccc3N(C)C)C(=O)N([C@@H](C)CO)C[C@H]2C)cc1,nt,nt,nt,13,nt,nt,nt
Cc1ccccc1Cn1ccc(NC(=O)c2nn(C)cc2[N+](=O)[O-])n1,-9,nt,87*,-4,60*,78*,-78
CC(=O)N(C)C[C@H]1Oc2cc(C#C[C@H](C)O)ccc2S(=O)(=O)N([C@@H](C)CO)C[C@@H]1C,nt,-7,nt,1,nt,nt,nt
C[C@@H]1CN([C@@H](C)CO)C(=O)c2cccc(NS(C)(=O)=O)c2O[C@@H]1CN(C)S(=O)(=O)c1ccc(Cl)cc1,nt,-4,nt,9,nt,nt,nt
CCCCOC(=O)/C=C\C(=O)NC(N)=O,-10,-11,39,1,57*,-4,-15
COc1ccc(/C=N/Nc2nc(-c3cccnc3)nc3ccccc23)cc1OC,-1,-23,7,2,64*,9,68*
O=C(C[C@@H]1C=C[C@H](NC(=O)c2ccccn2)[C@H](CO)O1)NCc1cccc(F)c1,nt,-1,nt,34,nt,nt,nt
OCCCNc1ncnc2sc(-c3ccccc3)cc12,-7,6,12,-14,-2,-7,nt
SMILES,KKLEB cytotox,EWS-Fli inh,TWEAK-Fn14 inh,LGR2 inh,CF NFkB inh,TROY NFkB inh,CF NFkB inh conf
CC(C)C[C@H]1CNC(=S)N1C[C@H]1CCCN1C[C@H](Cc1ccccc1)N1C[C@H](Cc2ccc(O)cc2)N(CC2CCCCCC2)C1=S,-47,18,12,nt,61*,-2,44*
C#Cc1cccc(Nc2nc(NC(C)C)nc3ccsc23)c1,-20,21,53*,-9,50*,32,36
CCCCCCc1cc2cc(S(=O)(=O)c3ccc(F)cc3)c(=O)oc2cc1O,-36,6,22,18,51*,51*,78*
O=C(CN1C2CCCC1CC(NC(=O)c1ccco1)C2)Nc1ccccc1C(F)(F)F (stereo unspecified),2,nt,31,nt,7,8,nt
CCC(=O)OC1(C(C)=O)CCC2C3CCC4=CC(=O)CCC4(C)C3CCC21C (stereo unspecified),-5,9,-3,18,51*,0,-89
COc1cc(CCc2ccccc2)c(C(=O)O)c(O)c1C/C=C(/C)CCC=C(C)C,-19,9,44,2,60*,42,71*
CCN(CC)c1ccc(CNc2nc3ccccc3n2CCN2CCCCC2)cc1,-45,29,-1,47,55*,49,37
Cc1cc(NC(=O)c2cccc(S(=O)(=O)N(C)C)c2)n(-c2ccccn2)n1,-15,nt,26,nt,-36,-4,nt
Clc1ccc(-c2csc3ncnc(NCCN4CCOCC4)c23)cc1,-13,nt,18,nt,44,23,nt
Cc1ccc(-c2ccccc2[C@H]2[C@@H](CO)N(S(C)(=O)=O)[C@H]2C#N)cc1,nt,-2,nt,-1,nt,nt,nt
C[C@H](CO)N1C[C@H](C)[C@@H](CN(C)S(=O)(=O)c2cccs2)Oc2ncc(C#CCC3CCCC3)cc2C1=O,nt,13,nt,13,nt,nt,nt
O=C(CCCn1c(=S)[nH]c2cc3c(cc2c1=O)OCO3)N1CCN(c2ccccc2)CC1,4,nt,13,nt,10,8,nt
Cc1c(O)ccc2c(-c3ccccc3)cc(=O)oc12,20,5,44,5,75*,45,95*
COc1cccc(NC(=O)N2C[C@@H](O)COC[C@@H]3O[C@@H](CC(=O)NCc4ccccc4F)CC[C@H]32)c1,nt,nt,nt,-12,nt,nt,nt
COc1ccc(-c2cc(=O)oc3cc(O)ccc23)cc1,-4,15,64*,2,82*,26,86*
CCNC(=O)Nc1ccc2c(c1)C(=O)N(C)[C@@H]1CC[C@H](CC(=O)NCC3CC3)O[C@@H]1CO2,nt,-5,nt,3,nt,nt,nt
CN(C)CCCN(C(=O)COc1ccccc1)c1nc2ccc(F)cc2s1,-20,-21,-27,-23,-12,-14,nt
COc1ccc2cc3c(N)nn(C(=O)Cc4ccccc4OC)c3nc2c1,-10,5,52*,1,54*,35,68*

# Compound activity (PubChem BioAssay)
